Source: PubChem BioAssay (EPA / NIEHS)
“And” between values parts separate entries of the source, which are not always exact repeats. Equal values may be shown once. The source holds several records for some structures; these can differ, active in one and inactive in another. The source made the active and inactive calls. How the source made its calls: active means hit-call score of the fitted dose curve at least 0.9, where 1 is the maximum; inactive means score below 0.9.

Each compound was assayed on Tumor necrosis factor receptor superfamily member 6 (Homo sapiens) (UniProt P25445) (assay: LTEA_HepaRG_FAS: Life Technologies and Expression Analysis (LTEA) Assay for Fas cell surface death receptor (FAS) using HepaRG (AID 2283447)). Conditions: mRNA level, 48 h; actives raise or lower the signal.
Summary of the method: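 FAS transcript level was measured by TaqMan qRT-PCR against three housekeeping genes after 48 h chemical exposure. Cells were HepaRG, 0.5% DMSO vehicle, with a top concentration of 100 uM and half-log dilutions over eight points, in duplicate.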

Row | SMILES | outcome
1 | CNC(=O)ON=CC(C)(C)SC | inactive
2 | COP(N)(=O)SC (stereo unspecified) | inactive
3 | CC(C)C1(C)N=C(c2nc3ccccc3cc2C(=O)O)NC1=O (stereo unspecified) | inactive
4 | O=C(O)c1nc(Cl)ccc1Cl | inactive

Each compound was assayed on Fatty acid synthase (Homo sapiens) (UniProt P49327) (assay: LTEA_HepaRG_FASN: Life Technologies and Expression Analysis (LTEA) Assay for Fatty Acid Synthase (FASN) using HepaRG (AID 2283448;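 on AC50: differentiated human HepaRG liver cells in serum-free induction medium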)). Conditions: mRNA level, 48 h; actives raise or lower the signal.
Chain of Fatty acid synthase (Homo sapiens) (P49327 whole entry, looked up): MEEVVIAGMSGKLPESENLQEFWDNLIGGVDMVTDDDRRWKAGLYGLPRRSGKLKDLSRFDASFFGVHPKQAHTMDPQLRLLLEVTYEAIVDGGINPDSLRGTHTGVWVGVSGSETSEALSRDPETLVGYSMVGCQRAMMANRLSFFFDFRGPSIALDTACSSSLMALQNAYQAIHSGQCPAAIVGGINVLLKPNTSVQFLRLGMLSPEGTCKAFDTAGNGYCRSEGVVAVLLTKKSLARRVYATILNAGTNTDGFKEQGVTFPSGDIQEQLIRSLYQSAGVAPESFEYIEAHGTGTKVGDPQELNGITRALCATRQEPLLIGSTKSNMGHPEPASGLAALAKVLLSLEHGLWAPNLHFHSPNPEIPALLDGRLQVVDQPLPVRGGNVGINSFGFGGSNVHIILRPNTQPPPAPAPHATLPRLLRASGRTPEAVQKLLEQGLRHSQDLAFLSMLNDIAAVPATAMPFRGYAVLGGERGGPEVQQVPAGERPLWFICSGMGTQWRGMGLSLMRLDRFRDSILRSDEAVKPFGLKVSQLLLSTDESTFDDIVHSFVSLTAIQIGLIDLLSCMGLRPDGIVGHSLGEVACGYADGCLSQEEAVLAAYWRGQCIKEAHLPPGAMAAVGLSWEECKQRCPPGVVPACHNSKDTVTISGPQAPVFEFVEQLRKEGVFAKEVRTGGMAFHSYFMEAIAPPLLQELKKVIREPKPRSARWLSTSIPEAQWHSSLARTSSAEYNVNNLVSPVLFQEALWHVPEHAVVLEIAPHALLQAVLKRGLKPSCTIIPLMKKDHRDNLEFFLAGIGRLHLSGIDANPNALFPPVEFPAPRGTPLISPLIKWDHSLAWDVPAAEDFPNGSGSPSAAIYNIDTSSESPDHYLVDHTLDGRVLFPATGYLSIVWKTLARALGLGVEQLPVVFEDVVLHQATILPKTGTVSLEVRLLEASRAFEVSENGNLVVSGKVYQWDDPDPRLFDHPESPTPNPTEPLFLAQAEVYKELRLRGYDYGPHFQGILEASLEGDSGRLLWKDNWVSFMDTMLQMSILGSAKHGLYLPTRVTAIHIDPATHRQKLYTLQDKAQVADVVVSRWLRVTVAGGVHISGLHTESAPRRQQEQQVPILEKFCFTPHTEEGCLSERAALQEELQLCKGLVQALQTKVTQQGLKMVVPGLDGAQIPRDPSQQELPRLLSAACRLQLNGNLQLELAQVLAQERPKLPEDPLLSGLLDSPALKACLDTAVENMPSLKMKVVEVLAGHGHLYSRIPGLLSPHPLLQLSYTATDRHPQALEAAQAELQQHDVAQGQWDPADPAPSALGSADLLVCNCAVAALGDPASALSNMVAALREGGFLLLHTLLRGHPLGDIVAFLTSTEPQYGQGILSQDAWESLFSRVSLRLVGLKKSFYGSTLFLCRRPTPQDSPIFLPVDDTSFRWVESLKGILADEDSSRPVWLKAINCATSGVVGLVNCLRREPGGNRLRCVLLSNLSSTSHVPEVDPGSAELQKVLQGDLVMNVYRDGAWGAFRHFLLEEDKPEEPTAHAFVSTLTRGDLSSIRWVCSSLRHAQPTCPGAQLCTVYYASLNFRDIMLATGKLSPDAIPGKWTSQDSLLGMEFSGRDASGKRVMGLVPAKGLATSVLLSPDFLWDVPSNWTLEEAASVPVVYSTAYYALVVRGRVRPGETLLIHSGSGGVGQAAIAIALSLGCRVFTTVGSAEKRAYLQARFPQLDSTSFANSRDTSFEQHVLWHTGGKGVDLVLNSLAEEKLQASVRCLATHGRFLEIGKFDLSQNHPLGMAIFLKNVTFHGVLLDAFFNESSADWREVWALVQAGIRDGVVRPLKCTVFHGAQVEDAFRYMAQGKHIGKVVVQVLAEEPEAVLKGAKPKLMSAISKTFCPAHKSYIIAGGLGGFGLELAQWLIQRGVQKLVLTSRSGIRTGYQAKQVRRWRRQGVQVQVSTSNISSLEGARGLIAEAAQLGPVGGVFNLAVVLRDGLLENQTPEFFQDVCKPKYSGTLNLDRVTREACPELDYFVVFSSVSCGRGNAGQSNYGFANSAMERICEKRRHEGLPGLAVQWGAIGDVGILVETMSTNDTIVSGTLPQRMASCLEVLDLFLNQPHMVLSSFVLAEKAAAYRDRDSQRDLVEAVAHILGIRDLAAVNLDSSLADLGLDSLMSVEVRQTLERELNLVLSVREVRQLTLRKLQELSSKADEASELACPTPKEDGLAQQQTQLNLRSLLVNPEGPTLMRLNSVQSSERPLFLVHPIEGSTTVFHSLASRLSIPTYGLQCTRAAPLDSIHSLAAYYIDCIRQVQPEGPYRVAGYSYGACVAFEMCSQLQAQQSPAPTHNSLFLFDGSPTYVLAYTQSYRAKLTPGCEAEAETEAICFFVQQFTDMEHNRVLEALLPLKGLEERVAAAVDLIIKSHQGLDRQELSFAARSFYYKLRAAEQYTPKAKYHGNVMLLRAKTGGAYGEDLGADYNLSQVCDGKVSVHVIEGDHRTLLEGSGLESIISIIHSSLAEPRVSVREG
Summary of the method: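 In human HepaRG cultures, 48 h chemical exposure (up to 100 uM, 0.5% DMSO) preceded TaqMan qRT-PCR of FASN.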

Row | SMILES | outcome | AC50
5 | CCCCOC(=O)c1ccccc1C(=O)OCCCC | inactive | 
6 | COC(=O)N(OC)c1ccccc1COc1ccn(-c2ccc(Cl)cc2)n1 | inactive | 
7 | O=C(Nc1ccccc1)Nc1ccnc(Cl)c1 | inactive | 
8 | CN(C)C(=S)SSC(=S)N(C)C | inactive | 
9 | CS/C(C)=N/OC(=O)N(C)SN(C)C(=O)O/N=C(\C)SC | inactive | 
10 | CC(C)(C)c1ccc(CSc2cnn(C(C)(C)C)c(=O)c2Cl)cc1 |  | 24 µM (active)
11 | COc1ccc(C(c2ccc(OC)cc2)C(Cl)(Cl)Cl)cc1 |  | 80.5 µM (active)
12 | N#Cc1cc(Br)c(O)c(Br)c1 |  | 8.13 µM (active)
13 | CC(Oc1ccc(Cl)cc1Cl)C(=O)O (stereo unspecified) | inactive | 
14 | COc1cnc(OC)n2nc(NS(=O)(=O)c3c(OCC(F)F)cccc3C(F)(F)F)nc12 | inactive | 
15 | CCCCC(CC)COC(=O)c1ccccc1C(=O)OCC(CC)CCCC (stereo unspecified) | inactive | 
16 | COC(=O)C=C(C)OP(=O)(OC)OC | inactive | 
17 | C#CCOS(=O)OC1CCCCC1Oc1ccc(C(C)(C)C)cc1 (stereo unspecified) |  | 27.5 µM (active)
18 | COC(=O)c1ccccc1C(=O)OC | inactive | 
19 | O=C(O)COc1nc(Cl)c(Cl)cc1Cl | inactive | 
20 | CCCCNC(=O)OCC#CI | inactive | 
21 | N#Cc1nn(-c2c(Cl)cc(C(F)(F)F)cc2Cl)c(N)c1S(=O)C(F)(F)F (stereo unspecified) |  | 58.1 µM (active)
22 | Cc1ccc(-c2c(Cl)nc(C#N)n2S(=O)(=O)N(C)C)cc1 |  | 9 µM (active)
23 | CCc1nn(C)c(C(=O)NCc2ccc(C(C)(C)C)cc2)c1Cl |  | 42.5 µM (active)
24 | CCCN(CCC)c1c([N+](=O)[O-])cc(S(N)(=O)=O)cc1[N+](=O)[O-] | inactive | 94.6 µM (active) and 74.2 µM (active)
25 | OC(c1ccc(Cl)cc1)(c1cncnc1)c1ccccc1Cl (stereo unspecified) |  | 87.3 µM (active)
26 | Fc1ccc(Oc2ccnc3cc(Cl)cc(Cl)c23)cc1 | inactive | 
27 | CNC(=O)ON=CC(C)(C)SC | inactive | 
28 | COP(N)(=O)SC (stereo unspecified) | inactive | 
29 | CC(C)C1(C)N=C(c2nc3ccccc3cc2C(=O)O)NC1=O (stereo unspecified) | inactive | 
30 | O=C(O)c1nc(Cl)ccc1Cl | inactive | 
